# Bioassay records: PubChem BioAssay, Broad Institute
# IDE exosite inh: exo-site inhibitors of human IDE, primary screen, biochemical, fluorescence anisotropy, probe displacement. Insulin-degrading enzyme (Homo sapiens), P14735. purified IDE, FL-6b probe fluorescence polarization; active compounds read low. z-score at 20 µM. 6.3% of 17,000 active. AID 1259349, 2017;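 active = z-score of -3 or lower, meaning strong loss of probe binding signal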;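 also: His-tagged human IDE residues 42-1019 made in E. coli with 30 nM FL-6b probe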
# An asterisk follows results filed as active; ! = a repeat was not active. The entries come from a sample that favours hits as a whole.
SMILES,IDE exosite inh
Cc1ccccc1S(=O)(=O)N1[C@@H]2CNC[C@H]1C2c1ccc(-c2ccc(C(=O)N(C)C)cc2)cc1 (stereo not given in full),3.4
COc1ccc(-c2ccc([C@H]3[C@@H](CO)N4C(=O)CN(C(=O)NC(C)C)C[C@H]34)cc2)cc1,-0.41
CS(=O)(=O)N1[C@@H](C#N)[C@@H](c2ccccc2-c2ccccc2F)[C@@H]1CO,1.2
O=C(C1CCCC1)N1CC(=O)N2[C@@H](CO)[C@@H](c3ccc(C#CC4CCCC4)cc3)[C@@H]2C1,3.1
O=C1CN(Cc2ccccc2)C[C@H]2[C@H](c3ccc(Br)cc3)[C@@H](CO)N12,-2.9
Cc1cccc(-c2ccc([C@H]3[C@@H](CO)N4C(=O)CN(C(=O)c5cccnc5)C[C@@H]34)cc2)c1,-8.6*
N#C[C@H]1[C@H](c2ccc(C#CC3CC3)cc2)[C@H](CO)N1S(=O)(=O)c1ccccc1,1.6
CCCC(=O)N1CCC2(CC1)CN(C(=O)Cc1ccccn1)[C@H](CO)c1[nH]c3cc(OC)ccc3c12,-0.55
COc1ccccc1-c1ccc([C@@H]2[C@@H](C#N)N[C@@H]2CO)cc1,-8.9*
COc1cccc(S(=O)(=O)N2[C@@H]3CNC[C@H]2C3c2ccc(-c3ccccc3C)cc2)c1 (stereo not given in full),-5.3*
CCCNC(=O)N1CC2(C1)CN(C(=O)Nc1ccc(F)cc1)[C@H](CO)c1[nH]c3cc(OC)ccc3c12,2.6
CCN(C[C@@H]1[C@@H](c2ccccc2)[C@H](CO)N1CC1CC1)C(C)=O,2.4
O=C(c1ccc(F)cc1)N1CC(=O)N2[C@@H](CO)[C@H](c3ccc(-c4ccccc4F)cc3)[C@@H]2C1,2.1
COc1ccc(-c2ccc([C@H]3[C@H](CO)N4C(=O)CN(C(=O)c5cccnc5)C[C@@H]34)cc2)cc1,-1.8
CC(C)C#Cc1ccc([C@@H]2[C@@H](CO)N3C(=O)CN(C(=O)c4ccccn4)C[C@H]23)cc1,2.7
Cc1ccccc1-c1ccc([C@H]2[C@H]3CN(C(=O)c4ccc(F)cc4)CC(=O)N3[C@H]2CO)cc1,-4.3*
O=C(c1ccncc1)N1C[C@H]2[C@@H](c3ccccc31)[C@H](CO)N2Cc1ccccc1F,-0.18
COc1ccccc1-c1ccccc1[C@@H]1[C@@H](C#N)N(C(=O)C2CC2)[C@@H]1CO,1.5
COc1cccc(S(=O)(=O)N2C[C@@H]3N[C@H](C2)C3c2ccc(-c3ccccc3OC)cc2)c1 (stereo not given in full),-2.2
CCCC#Cc1ccc([C@H]2[C@@H](CO)N(C(C)=O)[C@@H]2CNC(=O)C2CC2)cc1,-0.67
C/C=C/c1ccc([C@@H]2[C@H]3CN(S(=O)(=O)c4ccc(OC)cc4)CCCCN3[C@H]2CO)cc1,0.079
COc1cccc(-c2ccc([C@H]3[C@H](CO)N4C(=O)CN(C(=O)C5CCC5)C[C@@H]34)cc2)c1,-6.8*
COC(=O)c1ccc(CN2CC(=O)N3[C@H](CO)[C@H](c4ccc(-c5ccccc5)cc4)[C@@H]3C2)cc1,2.6
CO[C@H]1CN(C)C(=O)c2ccc(NS(C)(=O)=O)cc2OC[C@@H](C)N(C(=O)CN(C)C)C[C@@H]1C,0.99
COc1cccc(C#Cc2ccc([C@@H]3[C@@H](C#N)N(C(=O)C4CCC4)[C@@H]3CO)cc2)c1,4.2
SMILES,IDE exosite inh
CCCNC(=O)N1[C@H](CO)[C@H](c2ccccc2)[C@@H]1CNC(=O)C1CCCCC1,2.3
COc1cc(CN2CC3(CCN(C(=O)Nc4c(C)noc4C)CC3)c3c(n(C)c4cc(OC)ccc34)[C@@H]2CO)cc(OC)c1,-3.4*
COc1ccc(-c2ccccc2[C@@H]2[C@@H](CO)N(C(=O)NC(C)C)[C@H]2C#N)cc1,0.46
CCC(=O)N(CC)C[C@@H]1[C@@H](c2ccc(-c3cccnc3)cc2)[C@H](CO)N1C(C)=O,0.82
C(=C\c1ccc(C2[C@@H]3CN(Cc4nccs4)C[C@H]2N3)cc1)/c1ccccc1 (stereo not given in full),-2.4
COc1ccc2c3c([nH]c2c1)[C@H](CO)NCC31CN(S(=O)(=O)c2cccs2)C1,-0.59
COc1cccc(S(=O)(=O)N2C[C@@H]3N[C@H](C2)C3c2ccc(-c3ccccc3C)cc2)c1 (stereo not given in full),-9.9*!
C[C@@H](O)C#Cc1ccc([C@H]2[C@@H](CO)N3CCCCN(CC4CCOCC4)C[C@@H]23)cc1,1.6
CCC(=O)N1CCCCN2[C@@H](CO)[C@@H](c3ccc(C#Cc4ccccc4)cc3)[C@@H]2C1,-7.7*
O=C(Nc1cc(F)ccc1F)N1CCCCN2[C@@H](CO)[C@@H](c3ccc(-c4cncnc4)cc3)[C@@H]2C1,0.36
COCC(=O)N1CC(=O)N2[C@H](CO)[C@H](c3ccc(C#CCc4ccccc4)cc3)[C@@H]2C1,-1.6
